Shiga inhibitor = blocks Shiga toxin action in Vero cells; Vero cells, Shiga toxin protein synthesis inhibition reporter; 290,000 compounds, 9.2% hits; inhibition, % at 38.7 µM; in the data active = inhibition mostly above about 28%, no sharp cut-off; inactive = mostly below about 43%; also: 0% is about no effect
FBPA Giardia inh = Giardia lamblia aldolase inhibition. A8B2U2. purified Giardia FBPA. Potency, µM (titrated, usually from 59.6 µM), for the others: top-dose activity, negative = inhibition, hits mostly inhibitors. 290,000 compounds, 0.71% hits; also: potency is read from the fitted curve at half-maximal effect; % is scaled to controls: 0 for no effect and ±100 for the full control effect; nearly all actives have a fitted effect of over 55% in size
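40 nM FBPA preincubated 10 min at RT with compound (up to 57.5 uM final), then substrate plus GAPDH/TPI/NAD/arsenate coupling and diaphorase/resazurin added. Fluorescence read after 20 min at RT, 525/598 nm.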
Cycloheximide cs = counter-screen for Shiga toxin inhibitors: cycloheximide protein synthesis inhibition. max response, %. 300,000 compounds, 12% hits. cell reporter, cycloheximide protein synthesis inhibition counterscreen; in the data active = max response mostly above about 13%, no sharp cut-off; inactive = mostly below about 14%; also: read at 38.3 µM for the half of the compounds with a filed dose; 0% is about no effect
LmPK inhibitor = LmPK (Leishmania mexicana) enzyme inhibition; Q27686; purified LmPK, Kinase-Glo ATP luminescence, 1 h; Potency, µM (series often up to 57.5 µM), for the others: at the top dose activity change, negative = inhibition, hits mostly inhibitors; 290,000 compounds, 0.37% hits; AID 1721; also: potency is read from the fitted curve at half-maximal effect; % is scaled to controls: 0 for no effect and ±100 for the full control effect
Target sequence (Q27686 whole entry, looked up): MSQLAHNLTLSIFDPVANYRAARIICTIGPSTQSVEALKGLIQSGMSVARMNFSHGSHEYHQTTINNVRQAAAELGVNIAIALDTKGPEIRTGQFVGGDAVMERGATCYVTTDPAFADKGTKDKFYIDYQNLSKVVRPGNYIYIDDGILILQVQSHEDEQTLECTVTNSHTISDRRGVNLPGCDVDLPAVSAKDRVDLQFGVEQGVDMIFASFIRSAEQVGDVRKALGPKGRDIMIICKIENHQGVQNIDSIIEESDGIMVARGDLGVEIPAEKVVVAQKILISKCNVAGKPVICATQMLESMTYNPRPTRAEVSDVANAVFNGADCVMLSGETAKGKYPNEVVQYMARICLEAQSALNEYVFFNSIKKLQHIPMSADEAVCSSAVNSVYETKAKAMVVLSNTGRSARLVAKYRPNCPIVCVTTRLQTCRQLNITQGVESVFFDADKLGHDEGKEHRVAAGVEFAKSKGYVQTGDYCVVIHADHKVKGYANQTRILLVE
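ATP generated from ADP (0.1 mM) and PEP (0.5 mM) by 0.1 nM LmPK over 1 h at room temperature (pH 7.2 imidazole buffer) was detected by coupled luciferase luminescence. Values were normalized to uninhibited and no-enzyme wells.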
NS1 inh = blocks influenza NS1 protein function; Potency, µM (series often up to 46.1 µM), for inactives: at the highest dose activity, positive = more growth; 270,000 compounds, 0.4% hits; calls by dose curve; also: potency is read from the fitted curve at half-maximal effect; actives are rising curves; nearly all actives have a fitted effect of over 50% in size
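A cell-based growth assay was used: compounds that relieve NS1-induced slow growth of budding yeast raise OD600. Assay medium was yeast nitrogen base with ammonium sulphate and -URA supplement, pH 6.0, with 2% galactose.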
The depositor's hits bear a star; u = inconclusive; x = not tested or not shown; ! = a repeat was not active; [ ] = another dose, or the depositor's remark. Sampled rows, rich in hits. Any-hit rate of the full collection: about 14%. Unless noted, calls follow the shape of the dose curve; as a rule, active = well fitted curve in the direction sought with a large enough effect; inconclusive = small, poorly fitted or top-dose-only effect, or another doubt; inactive = no such curve, though single readings can be large; an effect the other way counts as inactive or inconclusive.

SMILES	Shiga inhibitor	FBPA Giardia inh	Cycloheximide cs	LmPK inhibitor	NS1 inh
NC(=O)Cc1ccc(C(=O)c2ccc(Cl)cc2)s1	57*	2%	46	10%	x
COCCn1c(=O)c(C)nc2cnc(N3CCNCC3)nc21	x	-7%	x	x	x
Cc1nc2cc(NC(=O)Nc3cccc([N+](=O)[O-])c3)ccc2n1C	x	8%	46*	-1%	1%
COc1cccc(-c2csc(NC(=O)C3CC3)n2)c1	40	-4%	18	2%	-61%
COc1cc(OC)cc(C(=O)NCc2cccnc2)c1	24	3%	-1	6%	1%
Cc1ccc(C)c(OC(C)C(=O)Nc2ccc(S(=O)(=O)Nc3nccs3)cc2)c1 (stereo unspecified)	2	11%	-3	1%	2%
O=C1CS/C(=N\NC(=O)c2ccccc2)N1	-5	u	-1	-9%	-1%
CCCCC(CC)CNC(=O)CN(C)S(=O)(=O)c1cccc2nsnc12 (stereo unspecified)	53*	1%	10	2%	-37%
N[C@H](Cc1c[nH]c2ccccc12)P(=O)(O)O	x	x	x	x	-3%
O=C1CC[C@H](OCc2ccccc2)CCN1[C@H](CSc1ccccc1)Cc1ccccc1	34*	10%	27*	-9%	-36%
O=c1oc2cc(N=Cc3ccc4c(c3)OCO4)ccc2c2ccccc12	x	x	x	x	6%
COc1cccc2c(=O)c3ccccc3oc12	67*	1%	55*!	-5%	-2%
Cc1c(C(=O)Nc2ccccn2)sc2nc3n(c(=O)c12)CCC3	77*	x	43*	-1%	-5%
COc1ccc(CN(C(=O)CSc2nnc(-c3c[nH]c4ccccc34)o2)c2ccc(F)cc2)cc1OC	51*	0%	41*	5%	28%
CC1CCN(Cc2nnc(-c3cccc(Br)c3)o2)CC1	32*	2%	34*	-7%	5%
CN(C)c1cccc(C(=O)NNC(=S)NC2CC3CCC2C3)c1 (stereo unspecified)	56*	13%	32*	-9%	x
Cc1cc(C)nc(NC(=O)c2cccs2)n1	34	4%	12	-1%	-63%
C=CCCCCCCCCCBr	6	-1%	-6	x	x
O=C(NNC(=S)NCc1ccc(Cl)cc1)c1ccc(Br)o1	32	3%	9	7%	-2%
O=C1[C@H]2[C@@H](C3CC3)N3C(=O)CN(Cc4ccccn4)C(=O)[C@@]3(Cc3ccccc3)[C@H]2C(=O)N1c1ccccc1	-1	-2%	1	0%	-3%
O=C(Nc1ccc2nn(-c3ccccc3)nc2c1)c1cccs1	73*	-7%	35*	-2%	-48%
CN1CCC(Oc2ccc(Sc3ccccc3)cc2)CC1	63*	-8%	68*	-5%	-28%
ONC(=Nc1ccc(Cl)cc1)c1ccc(Cl)cc1	-1	-3%	11	1%	-27%
O=C1CCCN1c1cccc(Br)c1	15	4%	1	-1%	5%
c1ccc(-c2cc3ccccc3[nH]2)cc1	37*	-6%	33*	-7%	-21%
SMILES	Shiga inhibitor	FBPA Giardia inh	Cycloheximide cs	LmPK inhibitor	NS1 inh
O=S(=O)(c1ccccc1)N1CCC2(CCCN(c3ncccn3)C2)CC1	x	0%	x	x	x
O=C(Cc1nnc(NC(=O)c2ccccc2)s1)N/N=C/c1cccc(O)c1	12	7%	14*	-3%	10%
O=C(Cn1nnc(-c2cccs2)n1)NCc1cccs1	11	2%	65*	-3%	x
Cc1c(C(=O)Nc2ccccc2)csc1-c1ccccc1	40*	2%	36*	-2%	-7%
Cc1cccc(CN2CC34CCC(CC3S2(=O)=O)O4)c1 (stereo unspecified)	10	11%	9	x	x
CCCCn1c(=S)[nH]c2ccc(N3CCOCC3)cc2c1=O	-3	-16%	17	5%	x
COc1ccc(-c2nc(C#N)c(NCC3CCCO3)o2)cc1OC (stereo unspecified)	11	1%	23*	-4%	-15%
CCC(C(=O)O/N=C(\N)c1ccc(Cl)cc1)c1ccccc1 (stereo unspecified)	-1	-1%	9	6%	1%
CC(=O)Nc1ccc2c(c1)OCCO2	-2	x	0	-2%	-22%
O=C(NCCCn1ccnc1)c1ccc(Br)o1	18	9%	-3	3%	4%
COc1ccc(NC(=S)Nc2ccc3nsnc3c2)cc1	61	u	41*	4%	-10%
COc1ccc(CNC(=O)c2cc(-c3cccc(OC)c3)on2)cc1	x	x	x	x	-10%
CO/N=C/CC(=O)c1cnc(-c2ccc(Cl)cc2)s1	73*	-11%	22*	-1%	x
O=C(Nc1ccccc1)Nc1cccc(Cl)c1	107*	-3%	56*	3%	-174%
O=C(Nc1cccc(C(=O)Nc2cccc(Br)c2)c1)c1ccccc1	20	-1%	12	-7%	-1%
Cc1ccc(CC(=O)Nc2cc(C)ccn2)cc1	17	-4%	16	-8%	-4%
Cc1ccc(OCCCCNC(C)c2ccccc2)c(C)c1 (stereo unspecified)	x	u	-5	-1%	-19%
COc1cccc2cc(CC(=O)c3cc(C)ccc3C)c(=O)oc12	71*	0%	28*	0%	-8%
Cc1ccccc1N1CCN(C2CCCN(C(=O)CCC3(C)CC3)C2)CC1 (stereo unspecified)	-34	x	-2	-5%	-13%
Cc1cc(C(=O)COC(=O)C2=COCCO2)c(C)n1-c1ccc2c(c1)OCO2	138*	-15%	66*	17%	-8%
CO[C@H]1COC(=O)C/C=C\[C@H](C)[C@@H](NS(=O)(=O)c2ccc(C)cc2)COC(=O)C/C=C\[C@@H]1C	x	0%[12.9 µM]	x	x	x
Clc1ccc(OCc2nnc3n2N=C(c2ccc4c(c2)OCCO4)CS3)c(Cl)c1	15	-3%	15*	2%	-23%
Cc1ccc(-c2nnc(SCC(=O)Nc3ccccc3N3CCOCC3)o2)cc1	39	-17%	24	5%	u
O=C(Cn1nnc(-c2ccccc2)n1)NCc1ccco1	37	-4%	-4	-11%	-1%
COc1cccc(C(=O)Nc2nnc(Cc3ccc(OC)c(OC)c3)s2)c1	4	0%	3	-1%	-5%
SMILES	Shiga inhibitor	FBPA Giardia inh	Cycloheximide cs	LmPK inhibitor	NS1 inh
O=C(NCCCn1ccnc1)c1cc(-c2ccc3c(c2)OCO3)on1	22*	-1%	12*	-4%	-3%
O=C(CN1C(=O)/C(=C/c2ccco2)SC1=S)NC1CCS(=O)(=O)C1 (stereo unspecified)	-18	u	1	13%	10%
O=C(NCc1ccccc1)c1cc(-c2cccc(O)c2)on1	61*	3%	25*	0%	-6%
CC(=O)c1sc(NC(=O)CCOc2ccccc2)nc1C	77*	3%	34*	4%	0%
CCN(CC)c1ccc(/C=C/[N+](=O)[O-])cc1	29	-13%	12*	-9%	x
CCCCc1nc2c(c3c1C[C@H](C)OC3)CN(S(=O)(=O)c1ccc(C#N)cc1)CC2	x	5%[12.9 µM]	x	-7%[11.5 µM]	x
